Test results reported in the supplement of paper PMC8728848.
Shown is part of a subset that was picked to be rich in the strongest signals.

Assays:
Experiment in all cases: glycan array binding signal (z-score within array); higher = stronger binding
Details in all cases: glycan notation: IUPAC condensed, linker removed
[1] = target: Gal(b1-4)GlcNAc(b1-3)Gal(b1-4)GlcNAc(b1-3)Gal(b1-4)GlcNAc(b1-3)Gal(b1-4)GlcNAc(b1-2)[Gal(b1-4)GlcNAc(b1-3)Gal(b1-4)GlcNAc(b1-3)Gal(b1-4)GlcNAc(b1-3)Gal(b1-4)GlcNAc(b1-6)]Man(a1-6)[Gal(b1-4)GlcNAc(b1-3)Gal(b1-4)GlcNAc(b1-3)Gal(b1-4)GlcNAc(b1-3)Gal(b1-4)GlcNAc(b1-2)Man(a1-3)]Man(b1-4)GlcNAc(b1-4)[Fuc(a1-6)]GlcNAc
Procedure, shortened: (§1)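 Negative Z-scores can be read as non-binding. The Z-score is calculated within each array and then averaged across arrays of one protein sequence at different concentrations or buffers and across linkers. Arrays, 3228 in all, were curated from the Consortium for Functional Glycomics database and kept only where the protein sequence was available.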

[2] = target: Gal(b1-4)GlcNAc(b1-3)Gal(b1-4)GlcNAc(b1-3)Gal(b1-4)GlcNAc(b1-3)Gal(b1-4)GlcNAc(b1-3)Gal(b1-4)GlcNAc(b1-2)Man(a1-3)[Gal(b1-4)GlcNAc(b1-3)Gal(b1-4)GlcNAc(b1-3)Gal(b1-4)GlcNAc(b1-3)Gal(b1-4)GlcNAc(b1-3)Gal(b1-4)GlcNAc(b1-2)Man(a1-6)]Man(b1-4)GlcNAc(b1-4)GlcNAc
Procedure, shortened: as §1

[3] = target: Gal(b1-4)GlcNAc(b1-3)Gal(b1-4)GlcNAc(b1-3)Gal(b1-4)GlcNAc(b1-3)Gal(b1-4)GlcNAc(b1-3)Gal(b1-4)GlcNAc(b1-2)Man(a1-3)[Gal(b1-4)GlcNAc(b1-3)Gal(b1-4)GlcNAc(b1-3)Gal(b1-4)GlcNAc(b1-3)Gal(b1-4)GlcNAc(b1-3)Gal(b1-4)GlcNAc(b1-2)Man(a1-6)]Man(b1-4)GlcNAc(b1-4)[Fuc(a1-6)]GlcNAc
Procedure, shortened: as §1

[4] = target: Gal(b1-4)GlcNAc(b1-3)Gal(b1-4)GlcNAc(b1-3)Gal(b1-4)GlcNAc(b1-3)Gal(b1-4)GlcNAc(b1-3)Gal(b1-4)GlcNAc(b1-3)Gal(b1-4)GlcNAc(b1-2)Man(a1-3)[Gal(b1-4)GlcNAc(b1-3)Gal(b1-4)GlcNAc(b1-3)Gal(b1-4)GlcNAc(b1-3)Gal(b1-4)GlcNAc(b1-3)Gal(b1-4)GlcNAc(b1-3)Gal(b1-4)GlcNAc(b1-2)Man(a1-6)]Man(b1-4)GlcNAc(b1-4)GlcNAc
Procedure, shortened: as §1

[5] = target: Gal(b1-4)GlcNAc(b1-3)Gal(b1-4)GlcNAc(b1-3)[Gal(b1-4)GlcNAc(b1-3)Gal(b1-4)GlcNAc(b1-6)]GalNAc
Procedure, shortened: as §1

[6] = target: Gal(b1-4)GlcNAc(b1-6)GalNAc
Procedure, shortened: as §1

Gal3S(b1-4)Glc6S = target: Gal3S(b1-4)Glc6S
Procedure, shortened: as §1

[7] = target: Gal3S(b1-4)[Fuc(a1-3)]Glc6S
Procedure, shortened: as §1

Gal6S(b1-4)Glc = target: Gal6S(b1-4)Glc
Procedure, shortened: as §1

[8] = target: GalNAc(b1-4)GlcNAc(b1-2)Man(a1-3)[GalNAc(b1-4)GlcNAc(b1-2)Man(a1-6)]Man(b1-4)GlcNAc(b1-4)GlcNAc
Procedure, shortened: as §1

[9] = target: GlcNAc(b1-3)Gal(b1-4)GlcNAc
Procedure, shortened: as §1

[10] = target: GlcNAc(b1-3)Gal(b1-4)GlcNAc(b1-3)Gal(b1-4)GlcNAc
Procedure, shortened: as §1

[11] = target: GlcNAc(b1-3)Gal(b1-4)GlcNAc(b1-3)Gal(b1-4)GlcNAc(b1-3)Gal(b1-4)GlcNAc(b1-3)Gal(b1-4)GlcNAc(b1-2)Man(a1-3)[GlcNAc(b1-3)Gal(b1-4)GlcNAc(b1-3)Gal(b1-4)GlcNAc(b1-3)Gal(b1-4)GlcNAc(b1-3)Gal(b1-4)GlcNAc(b1-2)Man(a1-6)]Man(b1-4)GlcNAc(b1-4)[Fuc(a1-6)]GlcNAc
Procedure, shortened: as §1

[12] = target: GlcNAc(b1-3)Gal(b1-4)GlcNAc(b1-3)Gal(b1-4)GlcNAc(b1-3)GalNAc
Procedure, shortened: as §1

[13] = target: GlcNAc(b1-4)GlcNAc(b1-4)GlcNAc(b1-4)GlcNAc(b1-4)GlcNAc
Procedure, shortened: as §1

Man(a1-6)Man = target: Man(a1-6)Man
Procedure, shortened: as §1

[14] = target: Neu5Ac(a2-3)Gal(b1-3)GlcNAc(b1-2)Man(a1-3)[Neu5Ac(a2-3)Gal(b1-3)GlcNAc(b1-2)Man(a1-6)]Man(b1-4)GlcNAc(b1-4)GlcNAc
Procedure, shortened: as §1

[15] = target: Neu5Ac(a2-3)Gal(b1-4)GlcNAc
Procedure, shortened: as §1

[16] = target: Neu5Ac(a2-3)Gal(b1-4)GlcNAc(b1-3)Gal(b1-4)[Fuc(a1-3)]GlcNAc
Procedure, shortened: as §1

[17] = target: Neu5Ac(a2-3)Gal(b1-4)GlcNAc(b1-3)GalNAc
Procedure, shortened: as §1

Neu5Ac(a2-6)Gal = target: Neu5Ac(a2-6)Gal
Procedure, shortened: as §1

[18] = target: Neu5Ac(a2-6)Gal(b1-4)GlcNAc(b1-2)Man
Procedure, shortened: as §1

[19] = target: Neu5Ac(a2-6)Gal(b1-4)GlcNAc(b1-2)[Neu5Ac(a2-6)Gal(b1-4)GlcNAc(b1-4)]Man(a1-3)[GlcNAc(b1-4)][Neu5Ac(a2-6)Gal(b1-4)GlcNAc(b1-2)[Neu5Ac(a2-6)Gal(b1-4)GlcNAc(b1-6)]Man(a1-6)]Man(b1-4)GlcNAc(b1-4)GlcNAc
Procedure, shortened: as §1

[20] = target: Neu5Ac(a2-6)GlcNAc(b1-4)GlcNAc(b1-4)GlcNAc
Procedure, shortened: as §1

[21] = target: Neu5Ac(a2-8)Neu5Ac(a2-3)Gal(b1-3)GalNAc(b1-4)[Neu5Ac(a2-3)]Gal(b1-4)Glc
Procedure, shortened: as §1

[22] = target: Neu5Ac(a2-8)Neu5Ac(a2-8)Neu5Ac(a2-3)[Gal(b1-3)GalNAc(b1-4)]Gal(b1-4)Glc
Procedure, shortened: as §1

[23] = target: Neu5Gc(a2-3)Gal(b1-3)[Fuc(a1-4)]GlcNAc
Procedure, shortened: as §1

B1: Gal 8 (Mus musculus), Q9JL15 (protein)
chain: MGGSHHHHHHGMASMLSLNNLQNIIYNPIIPYVGTITEQLKPGSLIVIRGHVPKDSERFQVDFQLGNSLKPRADVAFHFNPRFKRSSCIVCNTLTQEKWGWEEITYDMPFRKEKSFEIVFMVLKNKFQVAVNGRHVLLYAHRISPEQIDTVGIYGKVNIHSIGFRFSSASALPHTLGDLQSMETSALGLTQINRENIQKPGKLQLSLPFEARLNASMGPGRTVVIKGEVNTNARSFNVDLVAGKTRDIALHLNPRLNVKAFVRNSFLQDAWGEEERNITCFPFSSGMYFEMIIYCDVREFKVAINGVHSLEYKHRFKDLSSIDTLSVDGDIRLLDVRSW
glycan array binding signal (z-score) [1]: 2.76 | glycan array binding signal (z-score) [2]: 3.48 | glycan array binding signal (z-score) [3]: 3.61 | glycan array binding signal (z-score) [4]: 3.5 | glycan array binding signal (z-score) [5]: -0.063 | glycan array binding signal (z-score) [6]: -0.214 | glycan array binding signal (z-score) (Gal3S(b1-4)Glc6S): 0.566 | glycan array binding signal (z-score) [7]: -0.498 | glycan array binding signal (z-score) (Gal6S(b1-4)Glc): -0.532 | glycan array binding signal (z-score) [8]: -0.195 | glycan array binding signal (z-score) [9]: -0.163 | glycan array binding signal (z-score) [10]: 1.11 | glycan array binding signal (z-score) [11]: 3.01 | glycan array binding signal (z-score) [12]: 0.651 | glycan array binding signal (z-score) [13]: -0.54 | glycan array binding signal (z-score) (Man(a1-6)Man): -0.51 | glycan array binding signal (z-score) [14]: -0.466 | glycan array binding signal (z-score) [15]: -0.517 | glycan array binding signal (z-score) [16]: -0.215 | glycan array binding signal (z-score) [17]: -0.525 | glycan array binding signal (z-score) (Neu5Ac(a2-6)Gal): -0.511 | glycan array binding signal (z-score) [18]: -0.548 | glycan array binding signal (z-score) [19]: -0.602 | glycan array binding signal (z-score) [20]: -0.545 | glycan array binding signal (z-score) [21]: 0.316 | glycan array binding signal (z-score) [22]: -0.539 | glycan array binding signal (z-score) [23]: -0.514
